The text below walks through data of PubChem BioAssay (Tox21).

Results filed as inconclusive are left out. A call without a number means that no potency is given here. Unmarked numbers belong to inactive results. Active and inactive are the calls of the source. Calls come from the whole dose curve.

The nature of the assay: p53 small molecule agonists, cell-based qHTS assay with rat liver microsomes (AID 1963578). Particulars: HCT-116 p53RE-bla, beta-lactamase ratio, 16 h; series mostly up to 66 µM. An excerpt:
U.S. Tox21 Program National Center for Advancing Translational Sciences [NCATS] Division of Preclinical Innovation [DPI] U.S. Environmental Protection Agency [EPA] National Institutes of Environmental Health Sciences [NIEHS] National Toxicology Program [NTP] U.S. Food and Drug Administration [FDA] Tox21 Assay Overview: p53, a tumor suppressor protein, is activated following cellular insult, including DNA damage and other cellular stresses. The activation of p53 regulates cell fate by inducing DNA repair, cell cycle arrest, apoptosis, or cellular senescence. The activation of p53, therefore, is a good indicator of DNA damage and other cellular stresses. […] The activation of the reporter gene under culture conditions can be detected by fluorescence intensity. This cell line was used to screen the Tox21 10K compound library in the condition of presence of rat liver microsomes and to identify agonists that activate the p53 signaling pathway after in vitro metabolic activation (Ooka et al., Archive of Toxicology 96:1975-1987, 2022).
Tox21 Assay Protocol Summary: The p53RE-bla cells were dispensed at 4,000cells/3ul/well in 1536-well black-clear bottom plates. After the assay plates were incubated at 37 C, 5% CO2 incubator for 5 hours, 23 nL of compounds dissolved in DMSO, positive controls or DMSO only was transferred to the assay plate. Following compound addition, 3 uL of rat liver microsomes (Molecular Toxicology, Boone, NC) at final concentration of 0.5 mg/mL and 1uL of Beta-Nicotinamide adenine dinucleotide 2-phosphate (NADPH) at final concentration of 0.5 mg/mL were transferred to the assay plate. The plates were incubated at 37 C for 16 hours. 1 uL of LiveBLAzer detection mixture was added to each well and the plates were incubated at room temperature in the dark for 2 h.
Turning to `Fc1ccccc1[C@@H](F)COC1CCC(Nc2ncnc3[nH]ncc23)CC1` (stereo not given in full), the Potency entry is “inactive”. Same read-out and setting: in the case of `C/C=C/C=C/CO` it was “inactive”. On the same count and under the same terms, the result for `COc1cc(C(=O)OCCCN2CCCN(CCCOC(=O)c3cc(OC)c(OC)c(OC)c3)CC2)cc(OC)c1OC` reads “inactive”. Still for that read-out and setting: in the case of `O=[N+]([O-])c1cccc(C(F)(F)F)c1` it was “inactive”; in that of `CC(CN)CCCN` (stereo not given), “inactive”. `Cc1cc(Cl)c(C)cc1Cl`: the Potency entry is “inactive”.

Consider `CC(=O)/C=C/C=C1/C2CCC(C2)C1(C)C` (stereo not given), for which the Potency entry was “inactive”. On the same count and under the same terms, the result for `Cc1ccc(C(=O)C(C)CN2CCCCC2)cc1` (stereo not given) reads “inactive”.

In the case of `O=C1CCCc2c1cc1ccc3cccc4ccc2c1c34`, the Potency result was “inactive”. On the same count and under the same terms, the result for `CC(=O)OC(OC(C)=O)c1ccc([N+](=O)[O-])o1` reads “inactive”; that for `CSC(=O)c1cccc2nnsc12`, “inactive”. The same measure, in the same setting: the result for `O=C(c1ccccc1)c1ccc(O)cc1O` reads “inactive”; that for `CCOC(=O)NCCOc1ccc(Oc2ccccc2)cc1`, “inactive”; that for `COC(=O)/C=C/C(C)=C\C=C\C(C)=C\C=C\C=C(C)\C=C\C=C(C)\C=C\C(=O)O`, “inactive”. On the same count and under the same terms, in the case of `CC(C)(C)c1cc(O)c(C(C)(C)C)cc1O` it was “inactive”.

In the case of `CC(C)(C)c1ccc(OC(=O)c2ccccc2O)cc1`, the Potency entry was “inactive”. In the case of `N#C/C(=C1/SC[C@@H](c2ccc(Cl)cc2Cl)S1)n1ccnc1`, the Potency result is “inactive”. On the same count and under the same terms, the result for `CN(C)c1ccc(SC#N)cc1` reads “inactive”. The same measure, in the same setting: in the case of `CCCOc1ccc2c(c1)CC[C@@H]1[C@@H]2CC[C@]2(C)C(OC)CC[C@@H]12` (stereo not given in full) it was “inactive”. Still for that read-out and setting: the result for `OCCN1CCN(CC/C=C2/c3ccccc3Sc3ccc(C(F)(F)F)cc32)CC1` reads “inactive”; that for `O=C1c2ccccc2C(=O)c2c1ccc(O)c2O`, “inactive”. `O=C1C=CC(=O)N1c1cccc(N2C(=O)C=CC2=O)c1`: the Potency result was “inactive”. Still for that read-out and setting: in the case of `CC1=C(C/C=C(\C)CCC[C@H](C)CCC[C@H](C)CCCC(C)C)C(=O)c2ccccc2C1=O` it was “inactive”; in that of `CNCC(O)c1ccc(O)c(O)c1` (stereo not given), “inactive”.

As for `O=C1c2ccccc2Cc2ccccc21`, the Potency result was “inactive”.

Turning to `CCCCCCCCOC(=O)c1cc(O)c(O)c(O)c1`, the Potency result was “inactive”. Consider `NC(=O)C1(N2CCCCC2)CCN(CCCN2c3ccccc3CCc3ccc(Cl)cc32)CC1`, for which the Potency result was “inactive”.

Regarding `CCOc1nc2cccc(C(=O)OC(C)OC(=O)OC3CCCCC3)c2n1Cc1ccc(-c2ccccc2-c2nn[nH]n2)cc1` (stereo not given), the Potency entry was “inactive”. The same measure, in the same setting: in the case of `COc1ccc(N=Nc2cc(C)c(N=Nc3ccc(S(=O)(=O)O)cc3)cc2OC)cc1` it was “inactive”; in that of `NCCCOCCOCCOCCCN`, “inactive”. The same measure, in the same setting: the result for `Cc1c(C(=O)NN2CCCCC2)nn(-c2ccc(Cl)cc2Cl)c1-c1ccc(Cl)cc1` reads “inactive”; that for `CN1CCN(CCCN2c3ccccc3Sc3ccc(S(=O)(=O)N(C)C)cc32)CC1`, “inactive”. Regarding `[O-][n+]1ccccc1SSc1cccc[n+]1[O-]`, the activation is -12.8% [at 13.6 µM]. With `O=S(=O)(O)c1cc(Cl)c(Cl)cc1Cl`, the Potency result is “inactive”. The same measure, in the same setting: in the case of `CCc1cc(Cc2cc(CC)c(N)c(CC)c2)cc(CC)c1N` it was “inactive”. Still for that read-out and setting: the result for `CCCCCCCCCCCCCCC[C@H](O)[C@@H](N)CO` reads “inactive”; that for `Sc1nc2ccccc2s1`, “inactive”; that for `Cc1cc(O)c2c(c1)C(=O)c1cc(O)cc(O)c1C2=O`, “inactive”. The same measure, in the same setting: in the case of `COC(=O)CSc1cc(N=c2sc(=O)n3n2CCCC3)c(F)cc1Cl` it was “inactive”. Take `C=CC(=O)OCC1CC2CC1C1CCC(COC(=O)C=C)C21` (stereo not given): the Potency result was “inactive”.
